Source: PubChem BioAssay (NCATS)
Records with an inconclusive call do not appear. A call without a number means that no potency is given here. A number with no mark means an inactive call. Active and inactive are the calls of the source. The call rests on the fitted dose curve; in most records, active means well fitted inhibition curve with a large enough effect; inconclusive means small, poorly fitted or top-dose-only effect; inactive means flat fitted curve, though single readings scatter.

Tests used:
Experiment in all cases: qHTS profiling for inhibitors of Plasmodium falciparum proliferation (AID 504749); further: nearly all actives have a fitted effect of over 60% in size
Conditions in all cases: P. falciparum in erythrocytes, SYBR Green DNA, 72 h; series mostly up to 28.7 µM
DIV14 = test system: DIV14
Outline: (§1)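 Fluorescence of SYBR Green-bound parasite DNA, read at 485/535 nm, served as the growth measure. Infected erythrocytes were cultured with compound 72 h; artemisinin (0.29 uM) and DMSO wells defined the normalization range.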

DIV17 = test system: DIV17
Outline: as §1

DIV30 = test system: DIV30
Outline: as §1

Dd2 = test system: Dd2
Outline: as §1

ECU = test system: ECU
Outline: as §1

FAB9 = test system: FAB9
Outline: as §1

GB4 = test system: GB4
Outline: as §1

HB3 = test system: HB3
Outline: as §1

ICS = test system: ICS
Outline: as §1

N140 = test system: N140
Outline: as §1

P93_24 = test system: P93_24
Outline: as §1

P94_40 = test system: P94_40
Outline: as §1

PAD = test system: PAD
Outline: as §1

PC15 = test system: PC15
Outline: as §1

PC26 = test system: PC26
Outline: as §1

PC49 = test system: PC49
Outline: as §1

SC27B = test system: SC27B
Outline: as §1

TAB109 = test system: TAB109
Outline: as §1

TAB113 = test system: TAB113
Outline: as §1

JCK = test system: JCK
Outline: as §1
Potency means the concentration at half of the fitted maximal effect.

Row | Compound | Potency (DIV14) | Potency (DIV17) | Potency (DIV30) | Potency (Dd2) | Potency (ECU) | Potency (FAB9) | Potency (GB4) | Potency (HB3) | Potency (ICS) | Potency (N140) | Potency (P93_24) | Potency (P94_40) | Potency (PAD) | Potency (PC15) | Potency (PC26) | Potency (PC49) | Potency (SC27B) | Potency (TAB109) | Potency (TAB113) | Potency (JCK)
1 | O=c1[nH]oc2c1CCNC2 | inactive | inactive | inactive | inactive | inactive | inactive | inactive | inactive | inactive | inactive | inactive | inactive | inactive | inactive | inactive | inactive | inactive | inactive | inactive | 
2 | COc1ccc2c(c1OC)C(=O)O[C@H]2[C@@H]1c2cc3c(cc2CCN1C)OCO3 | inactive | inactive | inactive |  |  |  | inactive |  |  |  |  |  |  |  | inactive |  |  |  |  | 
3 | Clc1ccc(C(c2ccc(Cl)cc2)C(Cl)(Cl)Cl)cc1 |  |  |  | inactive | inactive | inactive |  | inactive |  |  | inactive |  |  | inactive |  | inactive | inactive | inactive |  | inactive
4 | COC1CC(=C(c2cccs2)c2cccs2)C[N+](C)(C)C1 (stereo unspecified) |  |  |  |  | 8.91 µM (active) |  | 7.57 µM (active) | 8.91 µM (active) | 3.98 µM (active) | 7.94 µM (active) | 5.01 µM (active) | 2.24 µM (active) |  |  |  | inactive |  | 10 µM (active) |  | 
5 | O=C1c2ccccc2C(=O)c2ccccc21 |  |  |  |  |  |  |  | 11.2 µM (active) | 3.55 µM (active) |  |  | inactive |  |  |  | inactive |  |  |  | inactive
6 | C=C(C)[C@H]1CN[C@H](C(=O)O)[C@H]1CC(=O)O | inactive | inactive | inactive | inactive | inactive | inactive | inactive | inactive | inactive | inactive |  |  | inactive | inactive | inactive | inactive | inactive | inactive | inactive | inactive
7 | CC(C)c1cccc(C(C)C)c1O |  | inactive | inactive | inactive | inactive | inactive |  | inactive | inactive | inactive | inactive | inactive | inactive | inactive |  | inactive | inactive | inactive | inactive | inactive
8 | C[C@](O)(CS(=O)(=O)c1ccc(F)cc1)C(=O)Nc1ccc(C#N)c(C(F)(F)F)c1 |  |  | inactive | inactive |  | inactive | inactive | inactive | inactive | inactive | inactive | inactive | inactive | inactive | inactive | inactive | inactive |  | inactive | inactive
9 | CN1C(=O)CCS(=O)(=O)C1c1ccc(Cl)cc1 (stereo unspecified) | inactive | inactive | inactive | inactive | inactive | inactive | inactive | inactive | inactive | inactive | inactive | inactive | inactive | inactive | inactive | inactive | inactive | inactive | inactive | inactive
10 | Cc1ncsc1CCCl | inactive | inactive | inactive | inactive | inactive | inactive | inactive | inactive | inactive | inactive |  | inactive | inactive | inactive | inactive | inactive | inactive | inactive | inactive | inactive
11 | COc1ccc2c(c1)C13CCCC[C@@H]1C(C2)N(C)CC3 (stereo partly specified) | 2.69 µM (active) | 3.01 µM (active) |  | 5.62 µM (active) |  | inactive |  | inactive |  | inactive |  |  |  |  |  | 3.55 µM (active) |  |  | inactive | inactive
12 | CC(C)(C)NCC(O)c1cc(Cl)c(N)c(C(F)(F)F)c1 (stereo unspecified) | 6.01 µM (active) | 7.57 µM (active) |  | 12.6 µM (active) | 5.01 µM (active) | inactive | 12 µM (active) |  | 4.47 µM (active) | 2.82 µM (active) | 3.55 µM (active) |  | 12.6 µM (active) | 11.2 µM (active) |  | 11.2 µM (active) |  |  |  | 11.2 µM (active)
13 | C[C@]12CCC(=O)C=C1CC[C@@H]1[C@@H]2CC[C@]2(C)C(=O)CC[C@@H]12 | inactive |  | inactive | inactive |  | inactive | inactive | inactive | inactive | inactive | inactive | inactive |  | inactive | inactive | inactive | inactive | inactive | inactive | inactive
14 | Nc1ccc([As](=O)(O)O)cc1 | inactive | inactive | inactive |  | inactive | inactive |  | inactive |  | inactive | inactive |  | inactive | inactive | inactive | inactive | inactive | inactive | inactive | inactive
15 | CC(C)(C)NCC(O)c1ccccc1Cl (stereo unspecified) | 8.49 µM (active) | 6.01 µM (active) |  | 11.2 µM (active) |  | inactive | 13.5 µM (active) |  | 7.08 µM (active) |  |  | 11.2 µM (active) |  |  |  | 12.6 µM (active) |  |  |  | inactive
16 | NCCc1ccc(O)cc1 | inactive | inactive | inactive | inactive | inactive | inactive | inactive | inactive | inactive | inactive | inactive | inactive | inactive | inactive | inactive | inactive | inactive | inactive | inactive | inactive
17 | O=C1CN=C(c2ccccc2)c2cc([N+](=O)[O-])ccc2N1 |  | inactive | inactive | inactive | inactive | inactive | inactive | inactive | inactive | inactive | inactive | inactive | inactive | inactive | inactive | inactive | inactive | inactive | inactive | inactive
18 | O=C(N/N=C/c1ccc([N+](=O)[O-])o1)c1cc([N+](=O)[O-])cc([N+](=O)[O-])c1O | inactive |  |  |  |  |  |  | 1.58 µM (active) |  | 0.708 µM (active) | 0.1 µM (active) | 0.0794 µM (active) | 0.0071 µM (active) | inactive |  |  | 141 nM (active) | 0.0141 µM (active) | 282 nM (active) | 
